DRV1 agonist: activates human resolvin D1 receptor GPR32. O75388. CHO-K1 GPR32 beta-arrestin PathHunter luminescence, 90 min; zero percent set by DMSO-only wells. activation, % at 76.9 µM. actives 2.5% (n = 48,000). AID 1346428;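 active = activation of at least 60% and not above a set upper limit, about 1 call in 100 departs from these limits; inconclusive = activation of 40% to 60%, or above that upper limit; inactive = activation under 40%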
Target sequence (O75388 whole entry, looked up): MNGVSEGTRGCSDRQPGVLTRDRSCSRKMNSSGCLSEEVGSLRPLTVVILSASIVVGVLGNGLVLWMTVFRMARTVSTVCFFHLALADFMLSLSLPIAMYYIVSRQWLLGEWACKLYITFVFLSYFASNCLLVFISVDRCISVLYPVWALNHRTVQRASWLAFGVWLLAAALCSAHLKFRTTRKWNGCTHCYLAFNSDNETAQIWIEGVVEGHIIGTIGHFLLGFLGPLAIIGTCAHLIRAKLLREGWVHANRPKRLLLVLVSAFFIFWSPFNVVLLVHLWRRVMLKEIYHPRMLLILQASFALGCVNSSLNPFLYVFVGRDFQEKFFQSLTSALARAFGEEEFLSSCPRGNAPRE
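Agonism was scored by beta-Gal fragment complementation (chemiluminescent read, 1 h detection at ambient temperature) reporting beta-arrestin binding to GPR32 in engineered CHO-K1 cells. Compound treatment lasted 90 min at 37 C, normalized to a DMSO basal control.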
p53null 39C tox: kills p53 null cells at the nonpermissive temperature. H1299 p53-null (neo) cells, 39C, ATPlite viability, 24 h. AID 904. Potency, µM (series often up to 46.1 µM), most hits filed as cytotoxic. actives 0.97% (n = 55,000); also: nearly all actives have a fitted effect of over 50% in size
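ATP-luminescence viability readout (ATPlite, 20 min RT) after 24 hr compound treatment at 39C of H1299-neo or H1299-p53A138V cells; titration up to 46 uM; normalized to DMSO and 100 uM tamoxifen; Hill-fit AC50.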
p53null 32C tox: selectivity test: cytotoxicity in p53 null cells, permissive temperature; H1299-neo p53 null cells, ATP luminescence, 24 h, 32C; Potency, µM (highest dose often 46.1 µM), usual class: cytotoxic; actives 0.62% (n = 55,000); AID 903; also: nearly all actives have a fitted effect of over 55% in size
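We seeded p53-null H1299-neo cells, incubated them overnight at 37C, and added compounds across a range up to 46 uM. After 24 hours at 32C, ATP reagent was applied for 20 min at room temperature and luminescence recorded.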
NTMT1 inh: inhibitors of human N-terminal methyltransferase NTMT1; NTMT1 MTase-Glo SAH luminescence, purified enzyme; Potency, µM (doses to about 114 µM), hits mostly inhibitors; actives 2.5% (n = 59,000); AID 1645870; also: nearly all actives have a fitted effect of over 65% in size
Target sequence (Q9BV86 whole entry, looked up): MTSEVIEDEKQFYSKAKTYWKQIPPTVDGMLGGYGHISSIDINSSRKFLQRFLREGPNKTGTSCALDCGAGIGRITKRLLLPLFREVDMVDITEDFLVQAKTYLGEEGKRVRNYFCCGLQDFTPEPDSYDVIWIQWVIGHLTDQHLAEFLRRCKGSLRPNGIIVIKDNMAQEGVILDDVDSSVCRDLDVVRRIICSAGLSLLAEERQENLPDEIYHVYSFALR
OvCa metastasis: ovarian cancer metastasis inhibition, 3D TME model | SKOV3ip1-GFP adhesion/invasion on 3D omental model, fluorescence | Potency, µM (top dose mostly 45.8 µM), usual class: inhibitors | actives 0.1% (n = 46,000); also: nearly all actives have a fitted effect of over 65% in size
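A 3D layer of primary human omental fibroblasts, mesothelial cells, fibronectin and collagen I, grown 48 hr, received SKOV3ip1-GFP cells in serum-free medium plus compounds at 0.36-46 umol/L. After 2 hr RT and 16 hr 37 C, fixed adherent GFP cells were counted; normalized to DMSO and tomatine.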
GALC G270D up: raises human GALC G270D mutant activity in cells. P54803. 145M-Twi-hGALC-G270D cells (Twitcher mouse brain line with human GALC G270D), HMU-beta-Gal fluorescence, 48 h. Potency, µM (top dose mostly 57.5 µM), most hits filed as activators. actives 0.1% (n = 45,000). AID 1159614; also: nearly all actives have a fitted effect of over 65% in size
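Brain-derived Twitcher mouse 145M-Twi cells stably expressing human GALC-G270D or wild-type GALC, treated live, then residual GALC activity read by fluorescence of HMU-b-Gal substrate (0.1 mM final) in citrate-phosphate buffer pH 5.2 with sodium taurocholate. Signal increase indicates enhancement.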
A number is an active result; i = inactive; ? = inconclusive; nt = not tested or not shown; ! = not confirmed by another sample; [ ] = another dose, or the depositor's remark. Compounds with a hit are over-represented: about 4% of the library has one in this group of screens. Unless noted, calls follow the shape of the dose curve; as a rule, active = well fitted curve in the direction sought with a large enough effect; inconclusive = small, poorly fitted or top-dose-only effect, or another doubt; inactive = no such curve, though single readings can be large; an effect the other way counts as inactive or inconclusive.

SMILES	DRV1 agonist	p53null 39C tox	p53null 32C tox	NTMT1 inh	OvCa metastasis	GALC G270D up
Cc1ccc(-n2ncc3c(N4CCCCCC4)ncnc32)cc1C	i	i	10µM	i	i	i
COC(=O)Cc1c(C)nc2nc(-c3ccc(C)cc3)[nH]n2c1=O	i	?	10µM	i	i	i
Cc1c(C(=O)OC2CCCCCC2)[nH]c2c1C(=O)CC(c1ccccc1)C2 (stereo unspecified)	79	i	i	i	i	i
CCCCCCCCCCCCCCCC[N+](C)(C)Cc1ccccc1	i	nt	nt	22µM	nt	i
Cc1cc(-c2cnn3c(NCC4CC(C)(O)C4)cc(Oc4cccnc4)nc23)ccc1C(=O)NC1CC1 (stereo unspecified)	nt	nt	nt	i[12.6 µM]	nt	nt
Cn1ccc(NC(=O)c2cc(Oc3ccc(C(=O)N4CCC4)c(F)c3)c3c(c2)OC(C)(C)C3)n1	nt	nt	nt	i	nt	nt
Fc1ccc(-c2csc3ncnc(NCc4ccc5c(c4)OCO5)c23)cc1	nt	nt	nt	i	nt	nt
N#Cc1cc(NC(=O)Nc2nnc(-c3ccncc3)s2)ccc1F	nt	nt	nt	i	nt	nt
COc1ccc(CCNc2ncnc3c2cnn3-c2cccc(Cl)c2)cc1	114	i	i	i	i	i
Cc1ccc(-n2ncc3c(Nc4cccc(C(F)(F)F)c4)ncnc32)cc1C	94	i	i	i	i	i
COC(=O)C[C@@H]1C(C(=O)O)=CO[C@@H](O[C@@H]2O[C@H](CO)[C@@H](O)[C@H](O)[C@H]2O)/C1=C\COC(=O)/C=C/c1ccc(O)c(OC)c1	nt	nt	nt	i[12.6 µM]	nt	nt
CC(C)c1ccccc1-c1ncc(F)c(NC2(c3ccc(-c4cccnc4)cc3)CC2)n1	nt	nt	nt	i	nt	nt
COc1cc(-n2cnc3cc(-c4ccc(Cl)cc4)sc3c2=O)ccc1OCCN1CCCC1	nt	nt	nt	i	nt	nt
Cn1c(CN2CCCCC2)nc2cc(NC(=O)c3cccc(Br)c3)ccc21	i	?	i	i	i	i
COC(=O)c1c(SCC(=O)Nc2ccccc2C(F)(F)F)[nH]c2ccc(Cl)cc2c1=O	i	6.3µM	i	i	i	i
Cc1ccccc1CC1C(=O)Nc2ccc(Br)cc21 (stereo unspecified)	i	i	i	?	i	i
Nc1ccc(O)c(C(=O)O)c1	i	nt	nt	40µM	nt	i
Cc1ccc(C)c(CN2C(=O)c3ccccc3S(=O)(=O)c3ccc(C(=O)NCCCN4CCCC(C)C4)cc32)c1 (stereo unspecified)	i	?	i	?	?	i
C#CCN(Cc1cc2c(=O)[nH]c(C)nc2cc1Br)c1ccc(C(=O)NCc2cccnc2)cc1	nt	nt	nt	i	nt	nt
COc1ccc(S(=O)(=O)NCCc2csc(-c3ccc(F)cc3)n2)cc1	60.3	i	i	i	i	i
O=C(NCCc1csc(-c2ccc(F)cc2)n1)c1ccc(Br)o1	?	i	i	i	i	i
CO[C@@]1(NC(=O)CSCC#N)C(=O)N2C(C(=O)O)=C(CSc3nnnn3C)CS[C@@H]21	64!	nt	nt	14µM	nt	i
Cc1ccc(C)c(S(=O)(=O)NCCc2csc(-c3ccc(Cl)cc3)n2)c1	73.6	?	i	i	i	i
CC(=O)c1nn(-c2ccc(Br)cc2)cc1C(=O)c1ccco1	nt	i	i	nt	nt	nt
O=C1NC(=O)C(c2cn3c4c(cccc24)CCC3)C1c1c[nH]c2ccccc12 (stereo unspecified)	nt	nt	nt	i	nt	nt
SMILES	DRV1 agonist	p53null 39C tox	p53null 32C tox	NTMT1 inh	OvCa metastasis	GALC G270D up
O=C(Nc1cccc(Cl)c1)C1CCCN(c2ncnc3c2nc2n3CCCCC2)C1 (stereo unspecified)	67	i	i	?	i	i
CCC1CCCCN1CCCNC(=O)c1ccc2c(c1)N(Cc1ccc(Cl)cc1)C(=O)c1ccccc1S2(=O)=O (stereo unspecified)	i	25µM	i	?	i	i
CCCCCCCCCCCCCCCC[N+](C)(C)CC	i	nt	nt	25µM	nt	i
CCOC(=O)c1ccc(-c2ccc(/C=C(\C#N)c3nc4ccc(C)cc4[nH]3)o2)cc1	i	6.3µM	?	?	3.2µM	i
O=C(NCCc1csc2nc(-c3ccccc3F)nn12)c1ccccc1C(F)(F)F	i	i	i	i	i	i
Cn1cc(/C=C/C(=O)c2cccc(F)c2)cc1/C=C/C(=O)NO	nt	nt	nt	i	nt	nt
CC(C)(C)C(=O)OCc1cc(=O)n2nc(C3CCCCC3)sc2n1	79	i	i	i	i	i
CC1CCCN(C(=O)c2cc3ccc4cccnc4c3[nH]2)C1 (stereo unspecified)	i	2µM	1µM	?	i	i
N#Cc1nc(Nc2cc(F)cc(F)c2)c2ncn(CCN3CCCC3)c2n1	nt	nt	nt	i	nt	nt
Cc1ccc(NC(=O)CSc2nnc(NC(=O)NC3CCCCC3)s2)cc1	i	i	?	i	i	i
COc1ccc(-c2cc(C(C)=O)c(C)n2CCC(=O)Nc2ccc(C)cc2Cl)cc1	i	i	i	89.1µM	i	i
Cc1ccc(OCCn2c(CCNC(=O)N3CCCCC3)nc3ccccc32)cc1	nt	nt	nt	i	nt	nt
CC(C)c1ccc(-c2cc(=O)c3ccccc3o2)cc1	nt	nt	nt	i	nt	nt
COc1ccc(S(=O)(=O)Nc2ccc3oc4c(c3c2)C(=O)CC(C)(C)C4)cc1	64.3	i	i	i	i	i
Nc1nc(CC(=O)Nc2ccc(CCNCC(O)c3ccccc3)cc2)cs1 (stereo unspecified)	nt	nt	nt	i	nt	nt
CCc1cccc(C)c1NC(=O)Cn1nc(C)n2cccc2c1=O	i	13µM	i	i	i	i
Cc1cc(C)cc(NC(=O)Cn2c(=O)oc3cc(S(=O)(=O)N4CCCC4)ccc32)c1	i	i	i	i	i	i
C=CC(C)(O)C(O)CC1C(C)(O)C(O)C(O)C2C(C)(C)CCCC21C (stereo unspecified)	nt	nt	nt	i	nt	nt
O=C1CCCC2=C1C(c1ccccc1)N=C(Nc1nc3ccccc3o1)N2 (stereo unspecified)	nt	nt	nt	i	nt	nt
O=S(=O)(Nc1cccc(-c2ccc(N3CCCCC3)nn2)c1)c1cccs1	i	10µM	16µM	nt	i	nt
COc1cccc(C(=O)NCCc2csc3nc(-c4ccccc4F)nn23)c1OC	68.4	i	i	i	i	i
CN(C)C(N)=NC(=N)N	nt	nt	nt	i	nt	nt

Bioassay records as filed in PubChem.
